Among the test systems are SK-MEL-2 melanoma; EKVX NSCLC; SN12C renal; UO-31 renal; TK-10 renal; ACHN renal; CAKI-1 renal; A498 renal; CCRF-CEM leukemia; MOLT-4 leukemia; SR leukemia; OVCAR-8 ovarian; OVCAR-5 ovarian; OVCAR-4 ovarian; SK-OV-3 ovarian; IGROV1 ovarian; OVCAR-3 ovarian; HS 578T breast; NCI/ADR-RES ovarian; RPMI-8226 leukemia.
Assay in all cases: NCI-60 one-dose screen, 48 h (100 = growth as untreated, 0 = no growth, -100 = all killed)
Common to all, as to settings: 10 µM unless noted

Each structure is given as a SMILES string. The panel holds about 83,000 compounds, 20% with a hit somewhere; the sample as a whole holds those more often.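 Percent growth is the endpoint: 0 to 100 indicates growth inhibition (40 means 60% inhibition), 0 means no net growth, and negative values indicate cell death.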 Unmarked numbers belong to inactive results. Calls of active or inactive are those of the source. How the source made its calls: active means growth percent below 10; inactive means the rest.

As to `CN1CCN(c2ccc3c4c(cccc24)C(=O)N(c2cccc(-c4nn(-c5ccccc5)cc4-c4nc5ccccc5s4)c2)C3=O)CC1`, the growth in the assay with SK-MEL-2 melanoma was 120%; in the assay on EKVX NSCLC, 107%; with SN12C renal, 94.8%; with UO-31 renal, 68.5%; in the assay on TK-10 renal, 119%; in the assay on ACHN renal it was 101%. Further, the growth is 97% in the assay with CAKI-1 renal; 128% with A498 renal; 60.3% with CCRF-CEM leukemia; 47.5% in the assay with MOLT-4 leukemia; -25% (active) with SR leukemia; 94.6% in the assay with OVCAR-8 ovarian. Further, the growth in the assay with OVCAR-5 ovarian is 122%; with OVCAR-4 ovarian, 103%; in the assay on SK-OV-3 ovarian it was 135%; in the assay with IGROV1 ovarian, 93.8%; in the assay with OVCAR-3 ovarian, 118%; in the assay with HS 578T breast, 91.7%. Besides, in the assay on NCI/ADR-RES ovarian, the growth is 95.2%.
Turning to `COc1c2c(cc3c1C(CCc1ccccc1)N(C)CC3)OCO2` (centres undefined), the growth was -18.1% (active) in the assay on SK-MEL-2 melanoma; 16.1% in the assay with EKVX NSCLC; 8.61% (active) in the assay on SN12C renal; 14.3% in the assay with UO-31 renal; 33.5% in the assay on TK-10 renal; 14.9% in the assay on ACHN renal. Further, the growth in the assay with CAKI-1 renal was 14.5%; in the assay on A498 renal, -15.4% (active); in the assay with CCRF-CEM leukemia, 14.2%; with MOLT-4 leukemia, 8.71% (active); in the assay with SR leukemia it was -9.93% (active); in the assay on OVCAR-8 ovarian it was 16.9%. For the same compound, the growth with OVCAR-5 ovarian was 16.2%; in the assay with OVCAR-4 ovarian it was 29.2%; in the assay on SK-OV-3 ovarian, -6.7% (active); in the assay on IGROV1 ovarian it was -4.07% (active); in the assay with OVCAR-3 ovarian, 3.16% (active); in the assay with HS 578T breast, 11%. For the same compound, the growth with NCI/ADR-RES ovarian was 1.62% (active).
With `O=C(NC(=S)N1CCN(c2ncnc3c2cnn3-c2ccccc2)CC1)c1ccc(F)cc1`, the growth is 91.6% in the assay on SK-MEL-2 melanoma; 86.2% in the assay on EKVX NSCLC; 64.9% in the assay on SN12C renal; 74.4% in the assay on UO-31 renal; 140% in the assay on TK-10 renal; 79.6% with ACHN renal. The growth is 84.8% in the assay with CAKI-1 renal; 124% with A498 renal; 45.2% with MOLT-4 leukemia; 8.59% (active) in the assay on SR leukemia; 76.3% in the assay on RPMI-8226 leukemia; 67.8% in the assay on OVCAR-8 ovarian. Further, the growth in the assay on OVCAR-5 ovarian is 92.8%; with OVCAR-4 ovarian, 45.8%; in the assay on SK-OV-3 ovarian, 69.1%; in the assay with IGROV1 ovarian it was 79.4%; with OVCAR-3 ovarian it was 113%; with HS 578T breast, 70.5%.
`COc1ccc(-c2cc(-c3cc(OC)c(OC)c(OC)c3)[nH]c(=O)c2C#N)cc1`: the growth was 97.8% with SK-MEL-2 melanoma; 65.6% in the assay with EKVX NSCLC; 8.1% (active) in the assay on SN12C renal; -24.9% (active) in the assay with UO-31 renal; 40.8% in the assay with TK-10 renal; -25.4% (active) in the assay on ACHN renal. For the same compound, the growth in the assay with CAKI-1 renal is 47%; in the assay on A498 renal, -2.4% (active); in the assay on CCRF-CEM leukemia, 76.7%; in the assay on MOLT-4 leukemia it was 80.1%; in the assay on SR leukemia, 80.8%; in the assay with OVCAR-8 ovarian, 13.4%. The growth in the assay with OVCAR-5 ovarian was 79.1%; in the assay on OVCAR-4 ovarian, 7.74% (active); in the assay with SK-OV-3 ovarian, 30.7%; in the assay with IGROV1 ovarian, 36.7%; in the assay with OVCAR-3 ovarian, 102%; in the assay on HS 578T breast, 24.2%.
Take `COc1ccc(-c2cc(-c3cc(C(C)C)c(O)cc3C)nn2-c2ccc(S(N)(=O)=O)cc2)cc1`: the growth was 54.7% in the assay on SK-MEL-2 melanoma; 61.1% with EKVX NSCLC; 16% with SN12C renal; 39.1% in the assay on UO-31 renal; 58% with TK-10 renal; 55.8% in the assay with ACHN renal. Moreover, the growth with CAKI-1 renal is 63.9%; in the assay with A498 renal, 87.7%; in the assay on CCRF-CEM leukemia it was 12.2%; with MOLT-4 leukemia, 14.7%; in the assay with SR leukemia, 5.77% (active); in the assay on OVCAR-5 ovarian it was 65.8%. Moreover, the growth in the assay with OVCAR-4 ovarian is 64%; with SK-OV-3 ovarian, 60.5%; in the assay with IGROV1 ovarian, 85.8%; in the assay with OVCAR-3 ovarian, 8.38% (active); with HS 578T breast, 28.9%; in the assay on NCI/ADR-RES ovarian, -17.2% (active).
For the compound `COc1ccc2c(c1)C(Sc1ccc(Br)cc1)c1c(nc(N)c(C#N)c1N)O2` (centres undefined), the growth with SK-MEL-2 melanoma is 94.3%; with EKVX NSCLC it was 67%; in the assay on SN12C renal, 77.1%; in the assay on UO-31 renal, 43.7%; in the assay with TK-10 renal it was 108%; in the assay on ACHN renal, 79.7%. Moreover, the growth with CAKI-1 renal was 80.3%; with A498 renal, 103%; in the assay with CCRF-CEM leukemia, 9.55% (active); in the assay with MOLT-4 leukemia, 55%; with SR leukemia, 46.5%; with OVCAR-8 ovarian, 87%. Also, the growth in the assay with OVCAR-5 ovarian was 113%; in the assay on OVCAR-4 ovarian, 92.4%; with SK-OV-3 ovarian, 98.1%; in the assay on IGROV1 ovarian it was 59.1%; with OVCAR-3 ovarian, 114%; in the assay on HS 578T breast, 88.8%. Besides, the growth in the assay on NCI/ADR-RES ovarian is 86.5%.
As for `FC(F)(F)CN1CCN(CCn2c(C(F)(F)F)cc3c(Cl)ncnc32)CC1`, the growth in the assay on SK-MEL-2 melanoma was -89.4% (active); with EKVX NSCLC, 70.8%; in the assay on SN12C renal, 34.8%; in the assay on UO-31 renal, -95.1% (active); in the assay with TK-10 renal, 114%; with ACHN renal, -63% (active). Further, the growth was 24.1% with CAKI-1 renal; 104% with A498 renal; -16.8% (active) in the assay with CCRF-CEM leukemia; -39% (active) with MOLT-4 leukemia; -54.6% (active) with SR leukemia; -6.12% (active) in the assay with RPMI-8226 leukemia. In addition, the growth with OVCAR-5 ovarian is 103%; with OVCAR-4 ovarian, 21.5%; in the assay with SK-OV-3 ovarian, 71.4%; in the assay on OVCAR-3 ovarian it was -47.4% (active); with HS 578T breast, 47.4%; in the assay on NCI/ADR-RES ovarian, 75.1%.
For the compound `Cc1ccc(C(=O)Nc2cc(-n3cnc(F)c3)cc(C(F)(F)F)c2)cc1C#Cc1cnc2cccnn12`, the growth is 40.7% in the assay on SK-MEL-2 melanoma; 74.2% in the assay on EKVX NSCLC; 45.6% in the assay on SN12C renal; 39.9% in the assay on UO-31 renal; 83.2% in the assay with TK-10 renal; 59.4% with ACHN renal. The growth is 63.1% with CAKI-1 renal; 103% with A498 renal; 29% in the assay on CCRF-CEM leukemia; 44.7% with MOLT-4 leukemia; 18.6% with SR leukemia; 66.8% with OVCAR-8 ovarian. Besides, the growth with OVCAR-5 ovarian was 68.3%; in the assay with OVCAR-4 ovarian, 77.4%; with SK-OV-3 ovarian it was 114%; in the assay on IGROV1 ovarian, 71.5%; in the assay on OVCAR-3 ovarian, 119%; in the assay on HS 578T breast it was 35.8%. The growth in the assay with NCI/ADR-RES ovarian was 57.2%.
As for `Cc1oc(-c2ccccc2)nc1CN[C@@H]1C[C@@H]2C[C@H]([C@H]1C)C2(C)C`, the growth in the assay with SK-MEL-2 melanoma was 85.7%; in the assay on EKVX NSCLC it was 42.4%; with SN12C renal it was 10.1%; in the assay with UO-31 renal it was 23.9%; in the assay on TK-10 renal, 80.8%; with ACHN renal, 25.8%. Moreover, the growth in the assay on CAKI-1 renal is 44.5%; in the assay with A498 renal, 31.6%; with CCRF-CEM leukemia, 23.7%; in the assay with MOLT-4 leukemia, 0.127% (active); in the assay with SR leukemia it was -6.32% (active); with OVCAR-5 ovarian it was 30.7%. Besides, the growth is 74.5% in the assay on OVCAR-4 ovarian, 73.5% in the assay with SK-OV-3 ovarian, 69.2% in the assay on HS 578T breast and -38.1% (active) in the assay on NCI/ADR-RES ovarian.

The values are drawn from PubChem BioAssay (NCI).
